Calls of active or inactive are those of the source. Cut-off read from the data, not from the text of the source: active = fold change permeability below about 0.7 or above about 1.3; inactive = in between.
test: compounds altering in vitro BBB leakiness – cell-based, FITC-avidin fluorescence, HTS, primary screen (AID 1963498); conditions: brain endothelial barrier, actives lie on both sides; note: test concentration not given here

Structure (SMILES)	fold change permeability
CC(=O)NCCc1c[nH]c2ccc(O)cc12	1.1 (inactive)
CCN(CC)CCn1c(=O)c(Cc2ccc(OC)cc2)nc2ccccc21	0.7 (active)
Cc1nc(N=Nc2ccc(S(=O)(=O)O)cc2S(=O)(=O)O)c(COP(=O)(O)O)c(C=O)c1O	0.9 (inactive)
Cc1ccc(/C(=C\CN2CCCC2)c2ccccn2)cc1	0.8 (inactive)
Oc1cc(O)cc(/C=C/c2ccc(O)c(O)c2)c1	0.7 (active)
CC(C)C[C@H]1C(=O)N2CCC[C@H]2[C@]2(O)O[C@](NC(=O)[C@@H]3C=C4c5cccc6[nH]c(Br)c(c56)C[C@H]4N(C)C3)(C(C)C)C(=O)N12	1.1 (inactive)
O=C1N/C(=N/S(=O)(=O)c2cccc3ccccc23)S/C1=C\c1ccc(Br)cc1	1.3 (active)
C[C@]12CC[C@@H]3c4ccc(O)cc4CC[C@H]3[C@@H]1CC[C@@H]2O	1 (inactive)
O=C(O)CCc1ccc(NCc2cccc(Oc3ccccc3)c2)cc1	0.7 (active)
O=C(O)C1CCCNC1 (centres undefined)	1.3 (active)
CC1=C(C(=O)O)N2C(=O)[C@@H](NC(=O)[C@H](N)C3=CCC=CC3)[C@H]2SC1	0.9 (inactive)
c1ccc2c(c1)CCC[C@H]2Nc1nc2ccccc2[nH]1	1.3 (active)
C[n+]1cc2c3c(ccc2c2ccc4cc5c(cc4c21)OCO5)OCO3	2.1 (active)
O=c1ccn([C@@H]2O[C@H](COP(=O)(O)OP(=O)(O)O)[C@@H](O)[C@H]2O)c(=O)[nH]1	0.8 (inactive)
CCCCCCNC(=O)n1cc(F)c(=O)[nH]c1=O	0.9 (inactive)
NCC(O)C1CCCCCCC1 (centres undefined)	1 (inactive)
COc1ccccc1CNCCCCCCNCCCCCCCCNCCCCCCNCc1ccccc1OC	0.8 (inactive)
CCOC(=O)C1=C[C@]2(CC)CCCN3CCc4c(n1c1ccccc41)[C@@H]32	1.8 (active)
Nc1ccc2c3c(cccc13)C(=O)NC2=O	2.8 (active)
CCCCCOC(=O)Nc1nc(=O)n([C@@H]2O[C@H](C)[C@@H](O)[C@H]2O)cc1F	1.4 (active)

Structure (SMILES)	fold change permeability
CN1C(=O)c2sccc2N(C)c2nc(Nc3ccc(S(N)(=O)=O)cc3)ncc21	1.8 (active)
O=C(O)c1cc(=O)cc(C(=O)O)[nH]1	0.8 (inactive)
Oc1ccccc1-c1cc(-c2ccccc2F)[nH]n1	1 (inactive)
NC12CC3CC(CC(C3)C1)C2	0.9 (inactive)
Cc1ccccc1N1C(=O)c2cc(S(N)(=O)=O)c(Cl)cc2NC1C (centres undefined)	0.8 (inactive)
COc1cc(N2CCN(C)CC2)ccc1Nc1nccc(-c2cn(C)c3cnccc23)n1	1.2 (inactive)
Cc1ccc(C(=O)N(CCCN)C(c2oc3cc(Cl)ccc3c(=O)c2Cc2ccccc2)C(C)C)cc1 (centres undefined)	1.6 (active)
O=C1c2c(O)ccc(O)c2C(=O)c2c(NCCNCCO)ccc(NCCNCCO)c21	0.8 (inactive)
CCCn1c(=O)c2c(ncn2C)n(CCC)c1=O	1 (inactive)
N=C(N)c1ccc(N)cc1	1.1 (inactive)
COc1cc2c(cc1O)CC[C@@H]1[C@@H]2CC[C@]2(C)[C@@H](O)CC[C@@H]12	1.3 (active)
CSc1ccc2c(c1)N(CCC1CCCCN1C)c1ccccc1S2 (centres undefined)	1.4 (active)
COCCOC(=O)C1=C(C)NC(C)=C(C(=O)OC(C)C)C1c1cccc([N+](=O)[O-])c1 (centres undefined)	0.7 (active)
C[C@]12C=CC(=O)C=C1CC[C@H]1[C@@H]3C[C@@H](O)[C@](O)(C(=O)CO)[C@@]3(C)C[C@H](O)[C@@]12F	1.4 (active)
O=C(C(c1ccccc1)c1ccccc1)N1CCN(CC(O)COc2cccc3ncccc23)CC1 (centres undefined)	0.8 (inactive)
O=C1Nc2ccc(I)cc2/C1=C/c1cc(Br)c(O)c(Br)c1	0.7 (active)
O=c1[nH]cnc2[nH]ncc12	1 (inactive)
CCOC(=O)[C@@H](N)CCC(=O)N[C@@H](CSCc1ccccc1)C(=O)N[C@@H](C(=O)OCC)c1ccccc1	1.3 (active)
Cc1cccc(C)c1OCC(C)N (centres undefined)	0.8 (inactive)

Source: PubChem BioAssay
